These results are taken from PubChem BioAssay (EPA / NIEHS).

The target of assay [1] is Bile acid receptor (Homo sapiens) (UniProt Q96RI1). In words: ATG_IR1_CIS: Attagene CIS-FACTORIAL HepG2 Assay for human Nuclear Receptor Subfamily 1 Group H Member 4 (NR1H4), IR1 submotif (AID 2282946). Particulars: IR1 reporter transcription, actives raise or lower the signal. Summed up: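 HepG2 cells transiently transfected with multiplexed cis-element reporter units read endogenous transcription factor activity. After 24 h compound exposure, reporter mRNA was quantified by RT-PCR, fluorescent labelling, HpaI digestion and capillary electrophoresis; bidirectional fitting versus DMSO baseline.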

Assay [2] can be described thus: ATG_GRE_CIS: Attagene CIS-FACTORIAL HepG2 Assay for human Glucocorticoid Response Elements (GRE) (AID 2282947). The settings on record: HepG2 GRE cis-reporter, Attagene multiplex mRNA; actives raise or lower the signal. Summed up: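 Reporter transcripts read by RT-PCR with capillary electrophoresis fluorescence after a 24 h chemical exposure of HepG2 cells transiently transfected with multiple cis-element reporter units. Gain or loss fitted against DMSO.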

A short description of assay [3]: ATG_ISRE_CIS: Attagene CIS-FACTORIAL HepG2 Assay for human Interferon Regulatory Factor 1 (IRF1) binding to an Interferon-Stimulated Response Element (ISRE) (AID 2282948). The settings on record: HepG2 ISRE cis-reporter (Attagene), mRNA transcription readout; actives raise or lower the signal. In short, it runs like this:
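Read-out: fluorescent RT-PCR products resolved by capillary electrophoresis, reporting endogenous transcription factor activity via ISRE-driven reporter mRNA in transfected HepG2 cells dosed for 24 h; gain or loss fitted relative to DMSO.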

The nature of assay [4]: ATG_M_32_CIS: Attagene CIS-FACTORIAL HepG2 Assay for M32 Transcription Factor (Internal Marker) (AID 2282949).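 Also: background control marker of the multiplexed CIS panel rather than a real target.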 Particulars: HepG2 Attagene cis-factorial M32 reporter, mRNA; actives raise or lower the signal. Summed up:
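HepG2 human liver cells transiently transfected with cis-promoter-driven multiple reporter transcription units, dosed 24 h. Reporter mRNA quantified by RT-PCR, FAM-labelled primer extension, HpaI digest and capillary electrophoresis; bidirectional fit versus DMSO baseline.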

Assay [5] is described as follows: ATG_M_06_CIS: Attagene CIS-FACTORIAL HepG2 Assay for M06 Transcription Factor (Internal Marker) (AID 2282950). The settings on record: HepG2 Attagene CIS-FACTORIAL M06 internal marker reporter; actives raise or lower the signal. Summed up:
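Fluorescence-labelled RT-PCR products from cis-promoter reporter units, cut with HpaI and resolved by capillary electrophoresis, give the signal. Cells are human HepG2, dosed for 24 h. Serves as background control, fitted relative to DMSO.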

Assay [6] addresses Hepatocyte nuclear factor 6 (Homo sapiens) (UniProt Q9UBC0). In words: ATG_HNF6_CIS: Attagene CIS-FACTORIAL HepG2 Assay for human Hepatocyte Nuclear Factor 6 (HNF6) (AID 2282952). Particulars: HepG2 Attagene cis-factorial HNF6 reporter transcription; actives raise or lower the signal. Summed up:
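Readout: fluorescent reporter-transcript fragments resolved by capillary electrophoresis after RT-PCR, reflecting endogenous factor activity in transfected HepG2. Exposure 24 h. Gain or loss of signal fitted bidirectionally against DMSO.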

In assay [7] the target is Heat shock factor protein 1 (Homo sapiens) (UniProt Q00613). In words: ATG_HSE_CIS: Attagene CIS-FACTORIAL HepG2 Assay for human Heat Shock Transcription Factor 1 (HSE) (AID 2282953). Particulars: HepG2 HSE cis-reporter, Attagene RNA transcription; actives raise or lower the signal. Summed up: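 After a 24 h incubation with test chemical, transfected HepG2 cells were harvested for RNA; reporter transcripts were measured by RT-PCR and capillary electrophoresis. Values reflect gain or loss of signal relative to DMSO.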

Assay [8] can be described thus: ATG_MRE_CIS: Attagene CIS-FACTORIAL HepG2 Assay for human Metal Responsive Element (MRE) (AID 2282954). The settings on record: HepG2 MRE cis-reporter transcription, Attagene multiplex; actives raise or lower the signal. In short, it runs like this: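 Endogenous MRE-dependent transcription read as reporter mRNA in transiently transfected human HepG2 cells at 24 h. RNA reverse-transcribed, PCR-amplified, labelled and resolved by capillary electrophoresis; gain or loss relative to DMSO.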

For assay [9], the target named is Paired box protein Pax-6 (Homo sapiens) (UniProt P26367). In words: ATG_Pax6_CIS: Attagene CIS-FACTORIAL HepG2 Assay for human Paired Box 6 (PAX6) (AID 2282956). The settings on record: HepG2 CIS-FACTORIAL PAX6 reporter transcription, RNA readout; actives raise or lower the signal. Summed up:
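Readout: reporter transcript fluorescence after RT-PCR and capillary electrophoresis. Cells: HepG2, transiently transfected with cis-regulated MRTUs. Exposure 24 h. Gain or loss of signal fitted bidirectionally relative to DMSO.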

A short description of assay [10]: ATG_PXRE_CIS: Attagene CIS-FACTORIAL HepG2 Assay for human Pregnane X Receptor Element (PXRE) (AID 2282957). Particulars: HepG2 Attagene CIS-FACTORIAL PXRE reporter, mRNA; actives raise or lower the signal. Summed up:
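Read-out: fluorescence of reporter-specific RT-PCR products resolved by capillary electrophoresis, fitted bidirectionally relative to DMSO. Human HepG2 liver cells carried transfected cis-promoter reporter units and were exposed to chemicals for 24 h.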

The nature of assay [11]: ATG_PPRE_CIS: Attagene CIS-FACTORIAL HepG2 Assay for human Peroxisome Proliferator-activated Response Element (PPRE) (AID 2282958). The settings on record: HepG2 PPRE cis-element reporter, Attagene transcription factor profiling; actives raise or lower the signal. Summed up: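 HepG2 cells transiently transfected with multiplexed cis-element reporter units measure endogenous transcription factor activity. After 24 h compound exposure, reporter mRNA is quantified by RT-PCR, 6-FAM labeling, HpaI digestion and capillary electrophoresis; bidirectional fits are made against DMSO baseline.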

Assay [12] is described as follows: ATG_RORE_CIS: Attagene CIS-FACTORIAL HepG2 Assay for human RAR-related Orphan Receptor Element (RORE) (AID 2282959). The settings on record: HepG2 Attagene cis-factorial RORE reporter, mRNA; actives raise or lower the signal. In short, it runs like this:
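HepG2 cells transiently transfected with multiple cis-element reporter transcription units, exposed to chemical for 24 h. Reporter mRNA quantified by RT-PCR, 6-FAM primer-extension labeling, HpaI digestion and capillary electrophoresis; bidirectional fit versus DMSO baseline.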

The nature of assay [13]: ATG_Sox_CIS: Attagene CIS-FACTORIAL HepG2 Assay for human SRY-box transcription factor (SOX) (AID 2282960). The settings on record: HepG2 Attagene cis-factorial SOX reporter, mRNA; actives raise or lower the signal. In short, it runs like this: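 HepG2 cells transiently transfected with cis-element-driven multiple reporter transcription units, dosed 24 h; reporter mRNA measured by RT-PCR, FAM labelling, HpaI digestion and capillary electrophoresis. Bidirectional fit versus DMSO baseline.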

Assay [14] has as its target Transcription factor Sp1 (Homo sapiens) (UniProt P08047). In words: ATG_Sp1_CIS: Attagene CIS-FACTORIAL HepG2 Assay for human Specificity Protein 1 (Sp1) (AID 2282961). Particulars: HepG2 Sp1 cis-reporter transcription, actives raise or lower the signal. In short, it runs like this: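 HepG2 cells transiently transfected with multiple reporter transcription units driven by cis-regulatory elements; Sp1-responsive reporter mRNA measured 24 h after dosing by RT-PCR and capillary electrophoresis fluorescence, fitted bidirectionally against DMSO baseline.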

A short description of assay [15]: ATG_SREBP_CIS: Attagene CIS-FACTORIAL HepG2 Assay for human Sterol Regulatory Element Binding (SREBP) (AID 2282962). Particulars: HepG2 Attagene cis-factorial SREBP reporter, mRNA; actives raise or lower the signal. Summed up: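 Readout: fluorescent reporter-transcript peaks resolved by capillary electrophoresis after RT-PCR. Cells were human HepG2 carrying transfected cis-promoter reporter constructs, dosed for 24 h. Gain or loss of signal was fitted against DMSO controls.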

The target of assay [16] is Signal transducer and activator of transcription 3 (Homo sapiens) (UniProt P40763). In words: ATG_STAT3_CIS: Attagene CIS-FACTORIAL HepG2 Assay for human Signal Transducer and Activator of Transcription 3 (STAT3) (AID 2282963). The settings on record: HepG2, Attagene cis-factorial STAT3 reporter transcription; actives raise or lower the signal. In short, it runs like this: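 Readout is reporter transcript quantified by RT-PCR and capillary electrophoresis, with 6-FAM primer extension and HpaI digestion. Total RNA is taken 24 h after dosing transiently transfected HepG2 carrying cis-regulated reporter units. Bidirectional fit against DMSO.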

A short description of assay [17]: ATG_TA_CIS: Attagene CIS-FACTORIAL HepG2 Assay for human TA Basal Promoter (AID 2282964). Particulars: HepG2 Attagene CIS-factorial TA basal promoter reporter; actives raise or lower the signal. In short, it runs like this:
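Multiplexed mRNA reporter assay, HepG2, 24 h. Reporter cDNA amplified, 6-FAM primer-extended, HpaI-cut, CE-sized; DMSO = negative control and baseline.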

Assay [18] in a line: ATG_PBREM_CIS: Attagene CIS-FACTORIAL HepG2 Assay for human Phenobarbital-responsive Enhancer Module (PBREM) (AID 2282955). Particulars: HepG2 PBREM cis-reporter, Attagene multiplexed transcription; actives raise or lower the signal. In short, it runs like this: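 HepG2 cells transiently transfected with multiple cis-regulated reporter transcription units; endogenous factor activity at the PBREM element measured as reporter mRNA 24 h after dosing, via RT-PCR and capillary electrophoresis of fluorescent fragments; bidirectional fitting versus DMSO.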

Assay [19] is described as follows: ATG_TCF_b_cat_CIS: Attagene CIS-FACTORIAL HepG2 Assay for human T-Cell-Factor with beta-catenin (TCF/b-cat) (AID 2282965). Particulars: HepG2 TCF/beta-catenin cis-reporter transcription, actives raise or lower the signal. Summed up: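 Endogenous TCF/LEF activity read as reporter transcript level via RT-PCR and capillary electrophoresis fluorescence in transfected HepG2, 24 h exposure; gain or loss of signal fitted against DMSO controls.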

Assay [20] deals with Hypoxia-inducible factor 1-alpha (Homo sapiens) (UniProt Q16665). In words: ATG_HIF1a_CIS: Attagene CIS-FACTORIAL HepG2 Assay for human Hypoxia Inducible Factor 1 (HIF1A) (AID 2282951). The settings on record: HepG2 Attagene cis-factorial HIF1a reporter transcription; actives raise or lower the signal. In short, it runs like this:
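HepG2 cells transiently transfected with multiplexed cis-promoter reporter units; reporter mRNA read 24 h after dosing by RT-PCR, 6-FAM primer-extension labelling, HpaI digestion and capillary electrophoresis. Bidirectional fit versus DMSO baseline.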

The source made the active and inactive calls. The calls were made as follows: active = hit-call score of the fitted dose curve at least 0.9, where 1 is the maximum; inactive = score below 0.9.

Transcription factor Sp1 (Homo sapiens), sequence (P08047 whole entry, looked up): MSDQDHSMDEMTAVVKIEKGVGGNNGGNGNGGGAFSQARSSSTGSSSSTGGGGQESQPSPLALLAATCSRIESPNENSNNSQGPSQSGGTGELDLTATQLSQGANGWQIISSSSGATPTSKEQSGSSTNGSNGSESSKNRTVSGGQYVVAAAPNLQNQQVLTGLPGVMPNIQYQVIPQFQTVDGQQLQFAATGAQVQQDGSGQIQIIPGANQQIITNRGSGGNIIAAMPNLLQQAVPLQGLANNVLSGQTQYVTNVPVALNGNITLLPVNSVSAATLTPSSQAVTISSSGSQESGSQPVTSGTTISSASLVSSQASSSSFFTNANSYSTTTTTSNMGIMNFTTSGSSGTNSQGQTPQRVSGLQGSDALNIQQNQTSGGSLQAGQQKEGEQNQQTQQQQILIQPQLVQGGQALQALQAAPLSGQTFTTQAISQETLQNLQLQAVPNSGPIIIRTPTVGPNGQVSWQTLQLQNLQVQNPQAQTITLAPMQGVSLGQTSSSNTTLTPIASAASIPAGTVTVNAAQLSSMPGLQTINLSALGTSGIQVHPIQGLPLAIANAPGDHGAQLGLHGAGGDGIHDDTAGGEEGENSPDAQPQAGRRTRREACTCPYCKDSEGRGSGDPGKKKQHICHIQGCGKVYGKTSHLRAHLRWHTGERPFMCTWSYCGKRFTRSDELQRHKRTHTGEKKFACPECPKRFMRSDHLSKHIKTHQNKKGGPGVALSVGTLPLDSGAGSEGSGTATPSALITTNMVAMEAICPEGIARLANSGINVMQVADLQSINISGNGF
Heat shock factor protein 1 (Homo sapiens), sequence (Q00613 whole entry, looked up): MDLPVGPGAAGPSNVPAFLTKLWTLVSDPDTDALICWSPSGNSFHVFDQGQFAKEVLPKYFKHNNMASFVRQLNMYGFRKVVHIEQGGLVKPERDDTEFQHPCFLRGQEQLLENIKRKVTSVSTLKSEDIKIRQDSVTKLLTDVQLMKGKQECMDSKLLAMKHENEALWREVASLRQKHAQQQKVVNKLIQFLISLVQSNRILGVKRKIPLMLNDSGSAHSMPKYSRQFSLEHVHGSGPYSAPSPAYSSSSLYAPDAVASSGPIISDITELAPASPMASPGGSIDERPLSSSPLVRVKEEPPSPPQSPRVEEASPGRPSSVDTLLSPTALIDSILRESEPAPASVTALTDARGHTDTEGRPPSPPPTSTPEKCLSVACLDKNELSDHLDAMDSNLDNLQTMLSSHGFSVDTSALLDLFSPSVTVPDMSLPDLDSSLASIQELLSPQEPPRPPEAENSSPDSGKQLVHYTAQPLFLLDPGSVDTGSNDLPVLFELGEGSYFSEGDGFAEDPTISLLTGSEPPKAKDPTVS
Hepatocyte nuclear factor 6 (Homo sapiens), sequence (Q9UBC0 whole entry, looked up, the tested form may be a part): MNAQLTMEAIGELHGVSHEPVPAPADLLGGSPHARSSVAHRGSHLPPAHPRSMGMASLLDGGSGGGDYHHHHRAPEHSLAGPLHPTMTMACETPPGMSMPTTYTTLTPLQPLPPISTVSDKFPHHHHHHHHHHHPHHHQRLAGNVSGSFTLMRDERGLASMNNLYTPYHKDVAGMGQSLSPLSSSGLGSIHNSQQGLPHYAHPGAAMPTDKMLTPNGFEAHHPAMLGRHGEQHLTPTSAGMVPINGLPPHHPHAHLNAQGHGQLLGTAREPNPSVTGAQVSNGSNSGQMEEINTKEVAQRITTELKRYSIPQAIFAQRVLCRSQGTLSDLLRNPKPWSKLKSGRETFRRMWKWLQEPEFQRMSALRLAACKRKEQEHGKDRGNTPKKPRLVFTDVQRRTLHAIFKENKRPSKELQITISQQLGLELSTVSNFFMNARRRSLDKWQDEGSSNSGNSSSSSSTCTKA
Paired box protein Pax-6 (Homo sapiens), sequence (P26367 whole entry, looked up): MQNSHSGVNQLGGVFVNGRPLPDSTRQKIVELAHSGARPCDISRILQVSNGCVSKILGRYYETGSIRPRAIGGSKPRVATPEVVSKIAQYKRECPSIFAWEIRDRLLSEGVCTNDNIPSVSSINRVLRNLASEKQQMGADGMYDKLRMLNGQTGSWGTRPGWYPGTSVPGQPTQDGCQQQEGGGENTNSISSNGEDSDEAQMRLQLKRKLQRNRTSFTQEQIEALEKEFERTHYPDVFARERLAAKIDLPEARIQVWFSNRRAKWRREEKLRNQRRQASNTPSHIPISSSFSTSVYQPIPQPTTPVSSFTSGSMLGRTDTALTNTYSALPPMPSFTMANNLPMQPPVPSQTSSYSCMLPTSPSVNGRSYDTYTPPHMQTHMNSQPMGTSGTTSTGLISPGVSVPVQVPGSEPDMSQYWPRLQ
Bile acid receptor (Homo sapiens), sequence (Q96RI1 whole entry, looked up): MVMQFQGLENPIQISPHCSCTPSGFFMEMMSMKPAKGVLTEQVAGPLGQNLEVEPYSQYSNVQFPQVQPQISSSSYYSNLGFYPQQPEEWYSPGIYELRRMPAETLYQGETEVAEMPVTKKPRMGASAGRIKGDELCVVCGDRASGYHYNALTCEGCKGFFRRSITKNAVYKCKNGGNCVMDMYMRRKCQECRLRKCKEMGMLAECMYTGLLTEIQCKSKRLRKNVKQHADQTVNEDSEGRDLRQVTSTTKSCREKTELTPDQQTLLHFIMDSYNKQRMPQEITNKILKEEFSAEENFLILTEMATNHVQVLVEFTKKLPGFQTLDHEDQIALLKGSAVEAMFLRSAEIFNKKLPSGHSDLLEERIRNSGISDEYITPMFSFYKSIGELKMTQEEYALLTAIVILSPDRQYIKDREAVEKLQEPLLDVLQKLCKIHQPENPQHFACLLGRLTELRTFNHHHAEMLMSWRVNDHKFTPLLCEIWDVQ
Signal transducer and activator of transcription 3 (Homo sapiens), sequence (P40763 whole entry, looked up): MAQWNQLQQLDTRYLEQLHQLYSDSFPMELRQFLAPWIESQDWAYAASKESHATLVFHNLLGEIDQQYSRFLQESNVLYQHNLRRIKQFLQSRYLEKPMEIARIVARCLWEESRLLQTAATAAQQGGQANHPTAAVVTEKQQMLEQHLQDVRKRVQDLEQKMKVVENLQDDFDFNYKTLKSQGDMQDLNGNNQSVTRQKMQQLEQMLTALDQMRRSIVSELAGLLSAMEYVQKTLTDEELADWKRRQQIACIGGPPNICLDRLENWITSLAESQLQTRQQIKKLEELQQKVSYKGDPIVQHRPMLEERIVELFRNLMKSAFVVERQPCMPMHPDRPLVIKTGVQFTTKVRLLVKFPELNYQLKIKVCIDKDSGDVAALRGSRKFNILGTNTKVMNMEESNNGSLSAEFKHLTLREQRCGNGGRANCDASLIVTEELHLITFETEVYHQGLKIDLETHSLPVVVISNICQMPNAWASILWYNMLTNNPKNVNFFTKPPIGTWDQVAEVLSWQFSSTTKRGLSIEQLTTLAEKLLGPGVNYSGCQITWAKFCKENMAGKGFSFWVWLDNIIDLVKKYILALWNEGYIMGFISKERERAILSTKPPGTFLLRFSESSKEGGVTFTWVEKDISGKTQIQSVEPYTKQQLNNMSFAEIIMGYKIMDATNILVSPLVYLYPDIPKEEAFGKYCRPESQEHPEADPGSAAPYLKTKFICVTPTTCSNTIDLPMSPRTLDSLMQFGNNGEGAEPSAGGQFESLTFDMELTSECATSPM
Hypoxia-inducible factor 1-alpha (Homo sapiens), sequence (Q16665 whole entry, looked up): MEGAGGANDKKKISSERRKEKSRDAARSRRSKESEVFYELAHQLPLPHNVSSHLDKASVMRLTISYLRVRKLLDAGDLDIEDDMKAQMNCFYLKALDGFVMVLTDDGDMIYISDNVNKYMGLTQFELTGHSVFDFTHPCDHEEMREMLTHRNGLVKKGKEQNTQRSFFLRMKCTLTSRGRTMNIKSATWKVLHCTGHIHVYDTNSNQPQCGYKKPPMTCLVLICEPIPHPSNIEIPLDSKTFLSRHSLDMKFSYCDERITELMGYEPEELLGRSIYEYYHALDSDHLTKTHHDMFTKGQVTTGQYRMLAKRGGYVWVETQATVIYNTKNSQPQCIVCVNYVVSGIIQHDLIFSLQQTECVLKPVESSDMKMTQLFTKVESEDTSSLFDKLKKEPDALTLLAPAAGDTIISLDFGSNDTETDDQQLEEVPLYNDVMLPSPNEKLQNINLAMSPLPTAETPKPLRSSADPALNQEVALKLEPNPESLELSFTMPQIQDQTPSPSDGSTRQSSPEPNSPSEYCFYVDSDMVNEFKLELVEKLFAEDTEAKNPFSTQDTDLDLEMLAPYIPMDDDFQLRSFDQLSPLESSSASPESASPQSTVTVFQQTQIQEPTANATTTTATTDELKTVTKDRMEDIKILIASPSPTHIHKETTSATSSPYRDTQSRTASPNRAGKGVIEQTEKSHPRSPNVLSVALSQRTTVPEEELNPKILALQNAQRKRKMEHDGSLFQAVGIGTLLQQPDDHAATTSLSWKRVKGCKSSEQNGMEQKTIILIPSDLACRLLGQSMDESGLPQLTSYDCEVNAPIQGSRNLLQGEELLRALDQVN

With `CCCCCCCCCCCCCCCC[n+]1ccccc1`, the molecule was called inactive in assay [1], in [2], in assay [4], in assay [5], in assay [6] and in [7]. Also, the result in assay [8], in [9], in [10], in assay [12], in [13] and in [14] was inactive. Besides, the call in assay [15], in assay [16] and in [17] was inactive. The AC50 in assay [3] was 9.02 µM (active); in assay [11], 8.82 µM (active).
With `CO[Si](CCC1CCC2OC2C1)(OC)OC` (stereo not drawn), the outcome in assay [1], in [2], in assay [3], in [4], in assay [5] and in assay [6] was inactive. For the same molecule, the molecule was classed as inactive in assay [7], in assay [8], in [18], in [9], in assay [10] and in [11]. For the same molecule, the call in [12], in assay [13], in assay [15], in assay [17] and in assay [19] was inactive.
For `NC(=O)N=NC(N)=O`, the molecule was classed as inactive in assay [1], in assay [2], in assay [3], in assay [4], in assay [5] and in [6]. Moreover, the result in assay [8], in [18], in assay [9], in assay [10], in [11] and in assay [12] was inactive. In addition, the outcome in assay [13], in [14], in assay [15], in assay [16], in assay [17] and in assay [19] was inactive.
`Cn1c(=O)[nH]c2ncn(C)c2c1=O`: the molecule was classed as inactive in assay [1], in assay [2], in assay [3], in [4], in [5] and in assay [7]. Besides, the molecule was called inactive in assay [8], in assay [9], in assay [10], in assay [11], in assay [13] and in assay [14]. Besides, the result in assay [15], in [16], in assay [17] and in assay [19] was inactive.
In the case of `OCCc1ccncc1`, the molecule was classed as inactive in assay [1], in assay [2], in assay [3], in [4], in assay [5] and in assay [20]. The outcome in assay [6], in assay [7], in assay [8], in assay [9], in [10] and in [12] was inactive. The result in [13], in assay [14], in assay [15], in [16], in [17] and in assay [19] was inactive.
Consider `Nc1ccc(Cl)cc1Cl`, for which the result in assay [1], in assay [2], in assay [3], in assay [4], in assay [5] and in assay [20] was inactive. For the same molecule, the molecule was called inactive in [6], in [7], in assay [8], in assay [9], in [10] and in assay [11]. Moreover, the result in assay [13], in assay [14], in assay [16], in assay [17] and in [19] was inactive.
For `CCCCOCCOC(=O)COc1nc(Cl)c(Cl)cc1Cl`, the result in assay [1], in assay [2], in assay [3], in [4], in [5] and in [20] was inactive. The molecule was called inactive in assay [6], in [7], in [8], in [9], in assay [11] and in assay [13]. Also, the result in [14], in assay [15], in [16], in assay [17] and in [19] was inactive.
Regarding `CC(C)c1ccc2c(c1)CC[C@H]1[C@](C)(CN)CCC[C@]21C`, the result in [1], in assay [2], in assay [3], in assay [4], in assay [5] and in assay [10] was inactive. Besides, the call in assay [15], in assay [16] and in assay [17] was inactive. Also, the AC50 is 6.29 µM (active) in [7], 5.77 µM (active) in assay [8], 6.4 µM (active) in [9] and 5.65 µM (active) in [19].

Broadly, the AC50 is the concentration at which the activity in the assay is half-maximal.
